# Source: the OligoGym collection
# Biological target: EMILIN2
# Assay: pooled miR-30 sensor sort-seq; sequence = guide strand
# Conditions: shRNA
# Further: reference of the scale not given here.
row,Sequence,sensor-assay potency score (higher = more potent)
1,TTGACCAATGTCACCATTCTTT,-0.477
2,TTGAACTTTGTCCTTCAGGTGG,-0.378
3,TTCCATTACATACAAACCGAAT,-1.63
4,TTTCTGATCAACAAGCTGCTTC,0.352
5,TATTCCAGGAACTCTCTCCTGT,0.252
6,TTCTCCGTCACATTGATCCTTG,-0.623

# Biological target: EMP1
# Assay: as above
# Conditions: shRNA
row,Sequence,sensor-assay potency score (higher = more potent)
1,ATTCGCATAATGACTAGTGTAG,-0.191
2,TTGAGGGCATCTTCACTGGCAT,-0.461
3,ATAATGACTAGTGTAGATGGAC,-0.252
4,TACAGTTTTTCCAAAGACCTAC,-0.739
5,TCACTGGCATATGACAGGCTGT,-1.18
6,AATGGTGCTAACAAATAGCATA,-1.39
7,TTCACTGGCATATGACAGGCTG,-0.108
8,TAGCCGTGGTGATACTGCGTTC,-1.37
9,TACTGATGCATCTACCGTATTG,-1.81
10,TAGCATAATAACAGTAGCGATG,-1.5
11,TACCGTATTGGAAACCAACCAG,-0.163
12,ACCGTATTGGAAACCAACCAGA,-1.97
13,TTTTTCCAAAGACCTACTGATG,-1.45
14,ATAATAACAGTAGCGATGTGGA,-0.819
15,TAGTGTAGATGGACACCCCCAC,-0.261
16,AATAGCATAATAACAGTAGCGA,0.0884
17,ATCTACCGTATTGGAAACCAAC,-1.95
18,ATAGCATAATAACAGTAGCGAT,-1.69
19,TGATGCATCTACCGTATTGGAA,-0.931
20,TATTGGAAACCAACCAGACATT,-1.22
21,TTGGAAACCAACCAGACATTGG,-0.971
22,TTCGCATAATGACTAGTGTAGA,-1.4
23,ATAGCCGTGGTGATACTGCGTT,-0.125

# Biological target: ENAM
# Assay: as above
# Conditions: shRNA
row,Sequence,sensor-assay potency score (higher = more potent)
1,TATAATTTGATTTATTAACTTC,-0.315
2,TTGAACTTGTTGATTTCTGTAA,0.247
3,TGAAATACCACTGTCTTCCTGA,0.779
4,TTCTTTATAGAACATGGTGTGT,-0.573
5,TTGAGCTTCCTCTTCGGGCTGA,1.2
6,TTTAGGAGGATCTTCTTCTTTG,-0.209
7,TAAATTGTTCCTCAGTAGCTAA,-0.863
8,TTGAGGTATATTGTTCACCTTC,-0.314
9,TACTGTTGAGAGTTTCTCCAGG,0.393
10,TAGTCTTGTAGAGCTAGTGGAT,-0.371
11,TTATTTGTTCTTTTGGACCCAG,0.0187
